This is an account of results in PubChem BioAssay (NCATS).

Holding throughout (experiment): Cytotoxic Profiling of Annotated Libraries Using Quantitative High-Throughput Screening (AID 1296008); further: nearly all actives have a fitted effect of over 60% in size
What all share (conditions): Five cell lines viability, CellTiter-Glo ATP luminescence, 48-72 h; max response: active compounds read low
For orientation: ATP-based viability assays read luminescence as a measure of living cells.

For one test, the system named is HaCat. Summed up:
(§1)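 Compounds were pin-transferred onto cells and incubated 48 or 72 hr at 37 degree Celsius, 95% humidity. CellTiter-Glo was added, plates sat 10 min at room temperature, then ATP-coupled luminescence was imaged as the viability read-out.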

The subject of the next test is KB-3-1. Summed up: as §1
A further test relates to NIH3T3. Summed up: as §1

Inconclusive results are not listed. Unmarked numbers belong to inactive results. The source made the active and inactive calls. The call rests on the fitted dose curve; in most records, active means well fitted inhibition curve with a large enough effect; inconclusive means small, poorly fitted or top-dose-only effect; inactive means flat fitted curve, though single readings scatter.
On the % scale 0 is the no-effect control and ±100 the full control effect; potency means the concentration at half of the fitted maximal effect.

As to `C[C@@H]1CCC2C(C)(C)[C@H](O)CC[C@]2(C)[C@@]12Cc1c(O)cc3c(c1O2)CNC3=O` (stereo partly drawn), the values for the max response in the test on HaCat, in the test on KB-3-1 and in the test on NIH3T3 were -68.6%, 9.73% and -63%, respectively.
For `CC(=O)CCC1=C(C)C(O[C@@H]2O[C@H](CO)[C@@H](O)[C@H](O)[C@H]2O)C(O)CC1(C)C` (stereo partly drawn), in that order: 1.46%, 1.06% and 3.13%.
For the compound `C=CC(C)(C)C12C=C(OC)C(=O)N3C(C(C)C)C(=O)NC31N(OC)c1ccccc12` (stereo not drawn), the max response with HaCat is -0.498%; in the test on NIH3T3 it was -14.5%. For the same compound, the compound was called inactive with KB-3-1.
As to `O=C1Nc2ccccc2C(O)(c2ccccc2)C1O` (stereo not drawn), the max response in the test with HaCat was -18.6%; in the test on KB-3-1 it was 2.02%; with NIH3T3 it was -2.57%.
With `CC(=O)/C=C/[C@H]1[C@](C)(O)[C@@H](O)[C@H](OC(C)=O)C2C(C)(C)CCC[C@@]21C` (stereo partly drawn), the results for the max response in the test with HaCat and with NIH3T3 were -21.7% and -10.6%, respectively. In addition, the outcome with KB-3-1 was inactive.
For `CC1(C)CC[C@]2(C(=O)O[C@@H]3O[C@H](CO)[C@@H](O)[C@H](O)[C@H]3O)CC[C@]3(C)C(=CCC4[C@@]5(C)C[C@@H](O)[C@H](O)[C@@](C)(CO)C5CC[C@]43C)C2[C@@H]1O` (stereo partly drawn), in that order: -9.78%, 2.98% and “inactive”.
Consider `CC(C)c1ccc2c(c1)C(=O)CC1[C@@](C)(C(=O)O)CCC[C@]21C` (stereo partly drawn), for which the max response in the test on HaCat is -7.44%; in the test on KB-3-1, -10.5%; in the test with NIH3T3, 0.286%.
On the same counts, the results for `C[C@@H]1O[C@@H](O[C@@H]2[C@@H](O)[C@H](O[C@H]3[C@H](O[C@H]4CC[C@@]5(C)C(CC[C@]6(C)C5CC=C5[C@@H]7CC(C)(C)CC[C@]7(C(=O)O[C@@H]7O[C@H](CO)[C@@H](O)[C@H](O)[C@H]7O[C@@H]7O[C@@H](C)[C@H](O[C@@H]8O[C@@H](C)[C@H](O)[C@@H](O)[C@H]8O)[C@@H](O)[C@H]7O)CC[C@]56C)[C@@]4(C)CO)O[C@H](C(=O)O)[C@@H](O)[C@@H]3O)O[C@H](CO)[C@H]2O)[C@H](O)[C@H](O)[C@H]1O` (stereo partly drawn) are 4.58%, 5.11% and 2.85%.
For `C/C=C1\[C@H](O[C@@H]2O[C@H](CO)[C@@H](O)[C@H](O)[C@H]2O)OC=C(C(=O)OC)[C@H]1CC(=O)O`, in that order: -13.1%, -0.621% and -1.8%.
In the case of `O=C(O)c1cc(-c2c(-c3ccccc3)nn3ccccc23)n[nH]c1=O`, the max response was -37.3% with HaCat and -3.95% with NIH3T3. Besides, the outcome in the test with KB-3-1 was inactive.
In the case of `COc1c2c(cc3c1-c1c(cc4c(c1OC)OCO4)CC(C)C(C)C3)OCO2` (stereo not drawn), the max response in the test with HaCat was -1.94%; with KB-3-1 it was -8.19%; in the test with NIH3T3, -11.8%.
Take `CC1CC(C(O)C(C)(C)O)OC2CC3(C)C4(C)CCC5C(C)(C)C(=O)CCC5(C)C4CCC3(O)C12O` (stereo not drawn): the max response in the test on HaCat is 3.58%; in the test with NIH3T3, 2.04%. Further, in the test on KB-3-1, the compound was classed as inactive.
Turning to `CC(C)C(C(=O)N(C)C(C)C(N)=O)N(C)C(=O)C1CCCN1C(=O)/C=C/C=C/C(O)C(C)O` (stereo not drawn), the max response in the test on HaCat was -10.3%; in the test with KB-3-1, 7.9%; in the test on NIH3T3 it was 2.29%.
As for `C=C[C@H]1[C@H](O[C@@H]2O[C@H](CO)[C@@H](O)[C@H](O)[C@H]2O)OC=C(C(=O)OC)[C@H]1C[C@@H]1c2cc(O)c(O)cc2CCN1C(C)=O`, the max response was 3.48% with HaCat, -1.92% with KB-3-1 and -10.7% in the test with NIH3T3.
As to `CC1CCC23COC(=O)C2=CC(O)CC3C1(C)CCC1=CC(O)OC1=O` (stereo not drawn), the max response with HaCat was -7.3%; with NIH3T3, 0.229%. In addition, the compound was classed as inactive with KB-3-1.
As to `CC(=O)O[C@H]1CC[C@H](C)[C@@]2(C)[C@H](OC(C)=O)c3c(C)coc3C(=O)[C@H]12`, the max response in the test on HaCat was 2.83%; with KB-3-1, 6.49%; in the test with NIH3T3, -5.72%.
In the case of `CN1CCc2nc(C(=O)N[C@@H]3C[C@@H](C(=O)N(C)C)CC[C@@H]3NC(=O)C(=O)Nc3ccc(Cl)cn3)sc2C1`, the max response with HaCat was -24.6%; in the test with KB-3-1 it was -42%; in the test with NIH3T3, -49.4%.
In the case of `CC(=O)CC1CCC(C(C)C(=O)OCC(O)CO)O1` (stereo not drawn), the max response with HaCat was -2.79%; in the test with NIH3T3 it was -24.7%. In the test with KB-3-1, the call was inactive.
In the case of `COC1CC(O[C@H]2CC[C@@]3(C)C(CCC4C3[C@H](OC(C)=O)[C@@H](OC(=O)/C=C/c3ccccc3)[C@]3(C)C(C(C)=O)CC[C@]43O)C2)OC(C)C1OC1CC(OC)C(OC2CC(OC)C(OC3OC(C)C(OC4OC(CO)C(O)C(O)C4O)C(OC)C3O)C(C)O2)C(C)O1` (stereo partly drawn), the max response in the test with HaCat is -18.9%; in the test on KB-3-1, -0.895%; in the test with NIH3T3, -9.54%.
For `COc1ccccc1Oc1ccc(N(Cc2cccnc2)S(=O)(=O)CC(F)(F)F)cc1`, in that order: 0.0707%, -5.75% and -1.58%.
On the same counts, the results for `Cc1nc2sc(C(=O)NCc3ccncc3)c(N)c2c(C)c1Cl` are 0.272%, -3.45% and -29.7%.
For `C/C1=C\CC[C@]2(C)O[C@@H]2[C@H](O)[C@H](C(C)C)[C@H](OC(=O)/C=C/c2ccccc2)C1`, in that order: -5.06%, -3.73% and 2.07%.
As for `C[C@H](O)[C@H](O)/C=C/c1cccc(O)c1CO`, the max response in the test on HaCat is -3.13%; in the test on KB-3-1, 8.41%; in the test with NIH3T3, -3.03%.
On to `C=C[C@H]1[C@H](O[C@@H]2O[C@H](CO)[C@@H](O)[C@H](O)[C@H]2O)OC=C(C(=O)OC)[C@H]1CCOC(=O)c1cc(O)c(O)c(O)c1`, for which the max response is 4.92% in the test on HaCat and -1.02% with NIH3T3. In addition, the result with KB-3-1 was inactive.
Regarding `COC(=O)C1=CO[C@@H](O)C2C(CO)=CCC12` (stereo partly drawn), the max response was -12% in the test on HaCat, -1.48% with KB-3-1 and -2.89% with NIH3T3.
On the same counts, the results for `CC(C)(O)/C=C/C1=CC(=O)[C@@](C)(O)C[C@H]1O` are 4.28%, 7.85% and -2.07%.
Consider `CC12CCC(C(OC3OC(COC4OCC(O)(CO)C4O)C(O)C(O)C3O)C1)C(C)(C)O2` (stereo not drawn), for which the max response is -11.8% in the test with HaCat, 1.72% with KB-3-1 and 0.27% with NIH3T3.
For the compound `C=C[C@@H]1[C@H](O[C@@H]2O[C@H](CO)[C@@H](O)[C@H](O)[C@H]2O)OC=C(C(=O)O)[C@H]1CCOC(=O)/C=C/c1ccc(O)c(O)c1`, the max response was -20.8% with HaCat and 0.24% with NIH3T3. For the same compound, in the test with KB-3-1, the call was inactive.
In the case of `CC1=CC(=O)C2(OC3OC(C)C(O)C(OC(=O)/C=C/c4ccccc4)C3O)C=COC(OC3OC(CO)C(O)C(O)C3O)C12` (stereo not drawn), the figures for the max response with HaCat, in the test on KB-3-1 and in the test with NIH3T3 were 2.65%, 7.12% and 3.5%, respectively.
In the case of `NC[C@@](O)(c1ccc(Cl)cc1)c1ccc(-c2cn[nH]c2)cc1`, the Potency in the test with HaCat is 8.2 µM (active); with KB-3-1, 11.6 µM (active); with NIH3T3 it was 5.17 µM (active).
Regarding `O=C(NOCC(O)CO)c1ccc(F)c(F)c1Nc1ccc(I)cc1F` (stereo not drawn), in the test with HaCat, the max response was -79.3%. Besides, the compound was classed as inactive with KB-3-1. Also, the Potency with NIH3T3 was 1.84 µM (active).
Regarding `CCCn1c(=O)c2[nH]c(-c3ccc(OCC(=O)O)cc3)nc2n(CCC)c1=O`, the max response with HaCat was -4.84%; with NIH3T3, -3.27%. Further, the compound was classed as inactive in the test on KB-3-1.
Consider `C=C1CCC2C(C)(C)C(O)CCC2(C)C1CCC(C)CCO` (stereo not drawn), for which the max response is -1.49% in the test on HaCat, -10.1% with KB-3-1 and -0.535% in the test with NIH3T3.
With `C=C1C(O)C[C@@H]2C(C(=O)O)=CO[C@@H](O[C@@H]3O[C@H](CO)[C@@H](O)[C@H](O)[C@H]3OC(=O)c3ccc(O)cc3)[C@H]12` (stereo partly drawn), the figures for the max response in the test with HaCat and with NIH3T3 were 0.151% and 4.25%, respectively. In the test on KB-3-1, the compound was classed as inactive.
For `COc1cc(C(=O)O)ccc1OC1OC(CO)C(O)C(O)C1O` (stereo not drawn), in that order: 0.774%, -5.21% and “inactive”.
For `CC(C)[C@@H]1C(=O)N(S(C)(=O)=O)[C@@H]2CCN(C(=O)/C=C/CN3CCCCC3)[C@H]21`, the values for the max response in the test with HaCat, with KB-3-1 and in the test on NIH3T3 were -0.855%, 5.42% and 1.85%, respectively.
In the case of `OC[C@H]1O[C@@H](O[C@H]2[C@H](OCc3ccccc3)O[C@H](CO[C@@H]3OC[C@@H](O)[C@H](O)[C@H]3O)[C@@H](O)[C@@H]2O)[C@H](O)[C@@H](O)[C@@H]1O`, the figures for the max response with HaCat, with KB-3-1 and in the test with NIH3T3 were -3.65%, 4.93% and -3.84%, respectively.
Turning to `Nc1ncnc2c1ncn2CCNCCCCCO`, the max response in the test with HaCat was -23.1%; in the test with NIH3T3, -0.352%. Besides, the compound was called inactive in the test on KB-3-1.
Regarding `CC(/C=C/C1=CC2=CC(=O)C(C)(O)C(O)C2=CO1)=C\C(C)CCO` (stereo not drawn), the max response in the test on HaCat was -24.3%; in the test with KB-3-1 it was 4.06%; in the test on NIH3T3, 0.418%.
On the same counts, the results for `CCCN1CCN(c2ccc(C(=O)NC3(C(=O)NCC#N)CCCCC3)cc2)CC1` are -5.96%, -7.48% and 1.62%.
Take `Cc1ccc(S(=O)(=O)c2ccc([N+](=O)[O-])o2)cc1`: the Potency is 6.51 µM (active) in the test with HaCat, 23.1 µM (active) in the test with KB-3-1 and 5.17 µM (active) in the test on NIH3T3.
For `COC(=O)[C@@]1(c2ccc(C)cc2)C[C@H]1CN1CCC(O)(c2ccccc2)CC1`, the max response in the test with HaCat was -4.07%; with KB-3-1, -2.51%; in the test with NIH3T3, -2.42%.
As to `C=C(F)c1sc(CNCCCNc2cc(=O)c3ccccc3[nH]2)c(C)c1Br`, the max response in the test with HaCat is -0.153%; with NIH3T3 it was -1.77%. Further, the Potency in the test on KB-3-1 was 16.4 µM (active).
Consider `C[C@@H]1CCC/C=C/[C@H]2CC(=O)C[C@@H]2[C@@H](O)/C=C/C(=O)O1`, for which the max response in the test on HaCat was -12.2%; in the test with KB-3-1 it was 8.18%; with NIH3T3, -2.1%.
Take `CO[C@H]1C[C@@H]2CC[C@@H](C)[C@@](O)(O2)C(=O)C(=O)N2CCCC[C@H]2C(=O)O[C@H]([C@H](C)C[C@@H]2CC[C@H](n3cnnn3)[C@H](OC)C2)CC(=O)[C@H](C)/C=C(\C)[C@@H](O)[C@@H](OC)C(=O)[C@H](C)C[C@H](C)/C=C/C=C/C=C/1C`: the results for the max response with HaCat, in the test with KB-3-1 and with NIH3T3 were -3.38%, -0.0133% and 0.445%, respectively.
Take `CC(C)=CCC/C(C)=C/Cc1ccc(O)c(C2OC(=O)c3cc(C(=O)O)cc(O)c32)c1O` (stereo not drawn): the max response is -20.9% with HaCat, -2.57% in the test with KB-3-1 and 0.065% in the test on NIH3T3.
